In ChEMBL document CHEMBL4513141, “CO-ADD screening of NIH (USA) - Clinical Collection” (2021):
Results with a measured potency or affinity are listed apart.

Tests used:
Klebsiella pneumoniae = details: Concentration 20 uM; ASSAY_TEST Inhibition of Bacterial Growth; detection method Absorption (OD600); MEDIA CAMHB; plate type 384well; NBS; CORNING #3640; time 18 hr
Candida albicans = details: 20 µM
Cryptococcus neoformans = details: Concentration 20 uM; ASSAY_TEST Inhibition of Fungal Growth; detection method Resazurin; Absorption (OD600-OD570); plate type 384well; NBS; CORNING #3640

SMILES	Inhibition (Klebsiella pneumoniae)	Inhibition (Candida albicans)	Inhibition (Cryptococcus neoformans)
C[C@]12C=CC(=O)C=C1CC[C@@H]1[C@@H]2C(=O)C[C@@]2(C)[C@H]1CC[C@]2(O)C(=O)CO [PREDNISONE]	18.73%	1.91%	-7.34%
Cc1cccc(Nc2ccncc2S(=O)(=O)NC(=O)NC(C)C)c1 [TORSEMIDE]	8.97%	2.49%	0.39%
CCCc1nc(C)c2c(O)nc(-c3cc(S(=O)(=O)N4CCN(CC)CC4)ccc3OCC)nn12.O=C(O)CC(O)(CC(=O)O)C(=O)O	10.86%	4.67%	-15.39%
CC1=Nc2ccc(Cl)cc2S(=O)(=O)N1 [DIAZOXIDE]	19.87%	4.07%	-6.19%
CC(C)(C)NC(=O)[C@@H]1CN(Cc2cccnc2)CCN1C[C@@H](O)C[C@@H](Cc1ccccc1)C(=O)N[C@H]1c2ccccc2C[C@H]1O.O=S(=O)(O)O [INDINAVIR SULFATE]	0.54%	2.58%	-4.45%
NC(=O)c1cccnc1 [NIACINAMIDE]	11.31%	2.62%	-0.49%
CCC(C)(C)C(=O)O[C@H]1C[C@@H](C)C=C2C=C[C@H](C)[C@H](CC[C@@H]3C[C@@H](O)CC(=O)O3)[C@H]21 [SIMVASTATIN]	-2.13%	14.8%	3.41%
CCN1CCCC1CNC(=O)c1cc(S(=O)(=O)CC)c(N)cc1OC (configuration not stated) [AMISULPRIDE]	4.49%	1.45%	-4%
C[C@@H]1O[C@@H](OC[C@H]2O[C@@H](Oc3c(-c4ccc(O)c(O)c4)oc4cc(O)cc(O)c4c3=O)[C@H](O)[C@@H](O)[C@@H]2O)[C@H](O)[C@H](O)[C@H]1O [RUTIN]	10.13%	3.37%	-5.7%
CN1CCN(CC/C=C2/c3ccccc3Sc3ccc(S(=O)(=O)N(C)C)cc32)CC1 [THIOTHIXENE]	0.07%	2.99%	-5.03%
CSc1ccc2c(c1)N(CCC1CCCCN1C)c1ccccc1S2.Cl (configuration not stated) [THIORIDAZINE HYDROCHLORIDE]	9.7%	4.12%	4.01%
O=C(O)COCCN1CCN([C@H](c2ccccc2)c2ccc(Cl)cc2)CC1 [LEVOCETIRIZINE]	20.22%	0.53%	0.71%
Cc1ncc([N+](=O)[O-])n1CC(C)O (configuration not stated) [SECNIDAZOLE]	8.29%	1.89%	0.36%
COc1ccc2cc(CCC(C)=O)ccc2c1 [NABUMETONE]	8.45%	5.24%	-7.4%
Br.CN(C)CCCC1(c2ccc(F)cc2)OCc2cc(C#N)ccc21 (configuration not stated) [CITALOPRAM HYDROBROMIDE]	0.36%	2.48%	-12.2%
CCN(CC)CCOc1ccc(C(=C(Cl)c2ccccc2)c2ccccc2)cc1.O=C(O)CC(O)(CC(=O)O)C(=O)O [CLOMIPHENE CITRATE]	12.13%	7.1%	-20.85%
CN1CCN(CCCN2c3ccccc3Sc3ccc(Cl)cc32)CC1.O=C(O)/C=C\C(=O)O.O=C(O)/C=C\C(=O)O [PROCHLORPERAZINE MALEATE]	14.2%	3.08%	-1.92%
CC(Cc1ccc(O)c(O)c1)(NN)C(=O)O.O (configuration not stated)	11.66%	2.35%	-6.03%
Cc1cnc(C(=O)NCCc2ccc(S(=O)(=O)NC(=O)NC3CCCCC3)cc2)cn1 [GLIPIZIDE]	8.44%	3.06%	-1.88%
O=C(NCCO[N+](=O)[O-])c1cccnc1 [NICORANDIL]	15.28%	1.66%	-0.1%
CC(COc1ccccc1Cc1ccccc1)N1CCCCC1.O=P(O)(O)O (configuration not stated)	14.21%	3.69%	0.43%
CC#C[C@]1(O)CC[C@H]2[C@@H]3CCC4=CC(=O)CCC4=C3[C@@H](c3ccc(N(C)C)cc3)C[C@@]21C [MIFEPRISTONE]	3.7%	3.98%	-10.45%
CC(=O)Nc1ccc(CC(=O)O)cc1 [ACTARIT]	4.76%	-0.65%	4.09%
COc1ccc(CC2c3cc(OC)c(OC)cc3CC[N+]2(C)CCC(=O)OCCCCCOC(=O)CC[N+]2(C)CCc3cc(OC)c(OC)cc3C2Cc2ccc(OC)c(OC)c2)cc1OC.O=S(=O)(O)c1ccccc1 (configuration not stated)	4.87%	3.58%	-0.33%
